Source: PubChem BioAssay
HepG2 tox: kills HepG2 cells in TGF-b inhibitor counter-screen | HepG2 CAGA-GFP viability, ATP luminescence, 18 h | Potency, µM (highest dose often 46.1 µM), for the others: top-dose activity change, negative = cytotoxicity, usual class: cytotoxic | 410,000 tested, 0.76% active; further: potency means the concentration at half of the fitted maximal effect
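CellTiter-Glo luminescence gave cytotoxicity after 18 hours at 37 degrees C. The cells were HepG2 CAGA-GFP in 1% FBS DMEM, stimulated with 500 pg/mL TGF-beta after compound addition. %Activity was normalised to no-cell wells (complete cell-killing) and DMSO (no toxicity), and curves were fitted and classified.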
TGFb SMAD3 inh: blocks TGF-b signaling. 410,000 tested, 1.2% active. HepG2 CAGA-GFP TGF-b/SMAD3 reporter, GFP fluorescence, 18 h; TGF-beta stimulated, 500 pg/mL final. Potency, µM (doses to about 46.1 µM), for the others: at the highest dose activity, negative = inhibition, most hits filed as inhibitors; further: potency means the concentration at half of the fitted maximal effect; on the % scale 0 is the no-effect control and ±100 the full control effect; nearly all actives have a fitted effect of over 65% in size
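Read-out: total well GFP (ex488/em500-530) summed from mean per-cell fluorescence. Cells: HEPG2 CAGA-GFP, 1% FBS DMEM, 18 h at 37 degrees C with 500 pg/mL final TGF-beta. Unstimulated wells served as the full-inhibition control; stimulated DMSO wells = 0%.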
TDP1 block: TDP1 (human) enzyme inhibition | Q9NUW8 | recombinant TDP1, AlphaScreen DNA substrate cleavage | Potency, µM (highest dose often 130 µM), for the others: at the top dose activity change, negative = inhibition, most hits filed as inhibitors | 350,000 tested, 0.28% active; further: potency means the concentration at half of the fitted maximal effect; on the % scale 0 is the no-effect control and ±100 the full control effect; nearly all actives have a fitted effect of over 40% in size
Target sequence (Q9NUW8 whole entry, looked up): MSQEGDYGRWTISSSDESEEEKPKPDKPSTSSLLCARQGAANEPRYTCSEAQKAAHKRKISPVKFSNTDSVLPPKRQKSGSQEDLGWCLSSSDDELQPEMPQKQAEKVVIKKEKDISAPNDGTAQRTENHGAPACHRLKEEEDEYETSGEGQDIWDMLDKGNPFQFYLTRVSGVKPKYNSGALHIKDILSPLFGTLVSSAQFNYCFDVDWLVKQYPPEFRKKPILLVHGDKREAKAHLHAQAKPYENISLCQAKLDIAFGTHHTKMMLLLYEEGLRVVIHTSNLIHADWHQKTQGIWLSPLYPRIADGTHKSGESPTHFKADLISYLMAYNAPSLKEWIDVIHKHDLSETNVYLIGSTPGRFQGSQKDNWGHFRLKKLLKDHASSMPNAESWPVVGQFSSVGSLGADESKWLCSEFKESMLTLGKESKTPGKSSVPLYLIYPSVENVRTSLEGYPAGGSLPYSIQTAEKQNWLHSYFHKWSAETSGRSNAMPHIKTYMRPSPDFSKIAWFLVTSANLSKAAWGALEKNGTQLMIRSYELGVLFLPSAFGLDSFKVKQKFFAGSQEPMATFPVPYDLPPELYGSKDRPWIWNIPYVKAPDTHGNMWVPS
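Recombinant human Tdp1 (E. coli-expressed, 1 nM final) preincubated with compounds 15 min at room temperature, then 5'-biotin/3'-phosphotyrosine-FITC DNA substrate (15 nM final) added for 5 min. AlphaScreen beads (10 ug/ml final) added 10 min; cleavage lowers signal.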
IL1B secr inh: blocks inflammasome-driven IL-1 beta release; THP-1 LPS/ATP IL-1B secretion, AlphaLISA, 16 h; hits give low values; activity change, % at 57.5 µM; 360,000 tested, 4.7% active; AID 743279; in the data active means activity change below about -50%; inconclusive means mostly about -30% to -49%; further: on the % scale 0 is the no-effect control and ±100 the full control effect
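Secreted IL-1B measured by AlphaLISA bead assay after 16 h compound exposure of THP-1 cells; compounds (final up to 57.5 uM) added 1 h before LPS (250 ng/mL) and ATP (1.25 mM) stimulation; lower signal means less secretion.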
DT40 TDP1 no CPT: qHTS for Inhibitors of human tyrosyl-DNA phosphodiesterase 1 (TDP1): qHTS in cells in absence of CPT; DT40 Tdp1-/- hTDP1 cells, no CPT, ATP luminescence, 48 h; Potency, µM (top dose mostly 46.2 µM), inactives show at the top dose activity change, negative = growth inhibition, most hits filed as inhibitors; 420,000 tested, 15% active; further: potency means the concentration at half of the fitted maximal effect; on the % scale 0 is the no-effect control and ±100 the full control effect; nearly all actives have a fitted effect of over 55% in size
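Seeded 400 DT40-hTDP1 cells/well (vehicle DMSO, no 20 nM CPT); pinned compounds; ≥48 hr at 37 °C; CellTiter-Glo luminescence as viability measure.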
DT40 TDP1 CPT: DT40-hTDP1 cell growth loss with CPT; chicken DT40 Tdp1-/-;hTDP1 cells + 20 nM CPT, ATP luminescence, 48 h; Potency, µM (doses to about 46.2 µM), for the others: top-dose activity change, negative = growth inhibition, hits mostly inhibitors; 420,000 tested, 12% active; AID 686979; further: potency means the concentration at half of the fitted maximal effect; on the % scale 0 is the no-effect control and ±100 the full control effect; nearly all actives have a fitted effect of over 55% in size
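Chicken DT40 Tdp1-/- cells complemented with human TDP1, 400 cells/well, exposed to compounds plus 20 nM camptothecin for at least 48 h at 37 C; viability read as ATP content by CellTiter-Glo luminescence.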
Starred values were filed as active, the others as inactive; i = inactive; ? = inconclusive; . = not tested or not shown; [ ] = another dose, or the depositor's remark. Compounds with a hit are over-represented: about 19% of the library has one in this group of screens. Unless noted, the call rests on the fitted dose curve; in most records, active means well fitted curve in the direction sought with a large enough effect; inconclusive means small, poorly fitted or top-dose-only effect, or another doubt; inactive means no such curve, though single readings can be large; an effect the other way counts as inactive or inconclusive.

SMILES	HepG2 tox	TGFb SMAD3 inh	TDP1 block	IL1B secr inh	DT40 TDP1 no CPT	DT40 TDP1 CPT
COc1cccc(CN(C)C(=O)c2cc(S(=O)(=O)NC3CCCCC3)ccc2C)c1OC	-19%	-23%	2%	-23	-3%	?
O=C(NCCOc1ccccc1)C1CCC(=O)N(C2CCCCCC2)C1 (stereo not drawn)	-40%	13%	4%[56.1 µM]	i	-13%	-12%
C=CCn1c(Oc2cccc(C)c2)nc2c1c(=O)n(C)c(=O)n2C	-4%	-20%	4%	33	?	-27%
CCCCC(=O)N(C)c1c(CC)nc2c(OCc3ccccc3C)cccn12	-21%	-24%	.	-22	29µM*	29µM*
CCC(C)C(NC(=O)C1CCC(C)CC1)C(=O)NCCCN1CCCCC1CC (stereo not drawn)	-42%	-9%	3%	-63*	-12%	14%
CC1=Nc2cc(C(=O)NC3CCCC3)ccc2Sc2ccc(C)cc21	-3%	?	5%	.	0.92µM*	1.2µM*
CCOC(=O)[C@@H]1[C@H]2COc3ccc(Br)cc3[C@H]2N2C(=O)N(c3ccc(Cl)cc3)C(=O)[C@]12C	-4%	-4%	1%	-3	9.2µM*	?
COc1ccccc1CCC(=O)OCC(=O)Nc1ccc(S(N)(=O)=O)cc1	14%	4%	-2%	47	-9%	0%
CCOc1cc(CNc2ccc(N3CCCC3)cc2)cc(Cl)c1OC	-31%	-3%	8%	-99*	3.7µM*	2.9µM*
O=C(COc1ccccc1C(=O)OCC(=O)Nc1cccc2ccccc12)Nc1ccc(Br)cc1	2%	7%	.	.	?	?
COc1ccccc1-c1nc2c(c(SCc3cc(C)ccc3C)n1)Cc1c(CO)cnc(C)c1O2	1%	0%	0%	.	10µM*	9.2µM*
COc1cc(NC(=O)COc2ccc(Cl)cc2)ccc1-c1cc2ccccc2oc1=O	-3%	?	0%	3	4.6µM*	4.1µM*
CCc1cccc(C)c1NC(=O)C1CCN(S(=O)(=O)c2cc(Br)cc3c2N(C(C)=O)CC3)CC1	2%	12%	2%	.	2%	17%
CCc1cc(=O)oc2c(CNCc3c(F)cccc3Cl)c(O)ccc12	-4%	0%	.	10	-2%	18µM*
CN(C)c1ccc(C(C(=O)NCc2ccccc2)N(Cc2ccco2)C(=O)c2snc(C(N)=O)c2N)cc1 (stereo not drawn)	-10%	18%	.	-72*	8.2µM*	15µM*
COc1cccc(CNC(=O)CCCn2nc(C)c3c(C)n(-c4ccccc4)nc3c2=O)c1	4%	-10%	3%	-24	4%	?
O=C(Nc1ccccc1F)c1cc(S(=O)(=O)N2CCOCC2)cs1	1%	-17%	0%	0	2%	11%
CCc1c(C)sc2nc3c(C(=O)N4CCOCC4)cc(C(=O)c4ccccc4O)cn3c(=O)c12	-12%	-27%	5%	-64*	15µM*	23µM*
O=C1/C(=C/c2ccccc2)SC(=S)N1C1CCS(=O)(=O)C1 (stereo not drawn)	-36%	-29%	.	18	?	23µM*
O=C(Nc1ccc(N2CCN(C(=O)c3ccco3)CC2)cc1)c1cccs1	3%	?	7%	-52*	-29%	?
CC1CCCN(c2nc3c(c(=O)n(C)c(=O)n3C)n2CCSc2nc3ccccc3s2)C1 (stereo not drawn)	-8%	-6%	-10%	-12	18µM*	16µM*
CN(c1ccccc1)S(=O)(=O)c1ccc(NC(=O)c2ccccc2)cc1	21%	?	0%	?	?	-22%
COc1ccc(-c2cc(C(=O)N/N=C/c3sccc3C)c3ccccc3n2)c(OC)c1	-23%	8%	6%	-9	?	?
COc1cc(OC)c(Nc2nc3ccccc3c3nncn23)cc1Cl	-6%	0%	-2%	.	-23%	?
Cc1cc(C)c(S(=O)(=O)N2CCC(N3CCN(Cc4ccc(F)cc4)C(=O)C3=O)CC2)c(C)c1	6%	-1%	6%	.	-23%	?
